The entries come from a sample that favours hits as a whole.
Lassa entry inh: qHTS for Inhibitors of binding or entry into cells for Lassa Virus. Lassa virus pseudotype entry inhibition, cell reporter. Potency, µM (series often up to 37.9 µM), for the others: at the highest dose activity change, negative = inhibition, actives largely listed as inhibitors. actives 1.2% (n = 300,000). AID 540256, 2011; calls by dose curve; tested in HEK293 cells; also: potency is read from the fitted curve at half-maximal effect; % is scaled to controls: 0 for no effect and ±100 for the full control effect; nearly all actives have a fitted effect of over 50% in size
Shiga toxin inh: A qHTS for Small Molecule Inhibitors of Shiga Toxin | Vero cells, Shiga toxin protein synthesis inhibition reporter | inhibition, % at 38.7 µM | actives 9.2% (n = 290,000); in the data active = inhibition mostly above about 28%, no sharp cut-off; inactive = mostly below about 43%; also: 0% is about no effect
AMA1 RON2 block: qHTS for Inhibitors of AMA1-RON; Towards Development of Antimalarial Drug Lead: Primary Screen; Potency, µM (highest dose often 58.2 µM), for inactives: at the highest dose activity change, negative = inhibition, actives largely listed as inhibitors; actives 0.2% (n = 360,000); Plasmodium falciparum AMA1 (3D7) - RON2 peptide interaction; AlphaScreen AMA1-biotinylated RON2 peptide binding; active = well fitted inhibition curve with a large enough effect; inconclusive = small, poorly fitted or top-dose-only effect; inactive = no such curve, though single readings can be large or run the other way;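 also: potency is read from the fitted curve at half-maximal effect; 0% = vehicle wells and -100% = peptide control; nearly all actives have a fitted effect of over 45% in size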
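AMA1 (3D7) with his tag at 25 nM final met compounds first, then biotinylated RON2 peptide at 25 nM; detection used donor plus acceptor beads, 10 µg/mL apiece, read by AlphaScreen after 30 min at room temperature.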
Marburg entry inh: qHTS for inhibitors of binding or entry into cells for Marburg Virus; Potency, µM (top dose mostly 37.8 µM), without a hit: top-dose activity change, negative = inhibition, actives largely listed as inhibitors; Marburg virus pseudotyped entry inhibition, cell reporter; AID 540276, 2011; actives 1.8% (n = 300,000); calls by dose curve; tested in HEK293 cells; also: potency is read from the fitted curve at half-maximal effect; % is scaled to controls: 0 for no effect and ±100 for the full control effect
CHX counter: Cycloheximide Counterscreen for Small Molecule Inhibitors of Shiga Toxin | max response, % | cell reporter, cycloheximide protein synthesis inhibition counterscreen | actives 12% (n = 300,000); in the data active = max response mostly above about 13%, no sharp cut-off; inactive = mostly below about 14%; also: read at 38.3 µM for the half of the compounds with a filed dose; 0% is about no effect
* = called active by the depositor; i = inactive; ? = inconclusive; / = no result given; + = active, no number; [ ] = another dose, or the depositor's remark.

SMILES | Lassa entry inh | Shiga toxin inh | AMA1 RON2 block | Marburg entry inh | CHX counter
Cc1c(C(=O)NCCCN2CCCC2=O)oc2c(Cl)cccc12 | ? | / | 14% | ? | /
C[C@H](NC(=O)[C@@H]1CCCN1C(=O)[C@@H]1CCCN1C(=O)OC(C)(C)C)c1ccccc1 | / | / | 9% | / | /
COc1cccc(OC)c1C(=O)NC(=S)Nc1cc(-c2nc3ccccc3[nH]2)ccc1Cl | -16% | 44 | 3% | -24% | 10
Cc1cccc(NC(=O)CCc2c(C)nn(-c3ccc(N4CCCCC4)nn3)c2C)c1 | / | 72* | -16% | / | 41*
Cc1cccc(NC(=S)NCCC(C)C)c1 | ? | 25 | -13% | 1.5µM* | 20*
CC(C)(C)OC(=O)CC12CCCCC1NC(=O)O2 (centres undefined) | / | 9 | -3% | / | 1
Cc1cc(NC(=O)Nc2ccc(F)cc2)no1 | 21% | 69* | 9% | 16% | 26*
O=C(/C=C/c1ccccc1Cl)NCCc1ccccc1 | -25% | 77* | 6% | ? | 50*
Cc1ccc(C(=O)NCCc2csc(-c3cccnc3)n2)cc1 | / | 67* | -3% | / | 20*
CC1CCc2nc3ncn(Cc4cccc(F)c4)c(=O)c3cc2C1 (centres undefined) | -5%[46.1 µM] | / | / | / | /
CSCCC(C(=O)NC(C)(C)C)n1c(-c2ccc3c(c2)OCO3)nc2ccccc21 (centres undefined) | / | / | -11% | / | /
COc1ccc(CCC(=O)Nc2ccc3c(c2)OCCO3)cc1 | 15% | 39 | -2% | 7% | 26*
CCOC(=O)Nc1c[n+](N2CCOCC2)no1 | / | / | / | 1% | /
Cc1ccccc1-c1ncc(CN2CCN(C3CCCCC3)C(CCO)C2)cn1 (centres undefined) | / | 16 | -2% | / | 22*
COc1ccc2nc(NC(=O)CSc3nnc(-c4ccoc4C)n3C)sc2c1 | -37% | 80* | -10% | 3% | 46*
CCOC(=O)c1csc(N/N=C2\CCc3ccccc32)n1 | 18%[46.1 µM] | 38* | -1% | 10%[46.1 µM] | 31*
CCn1c(C)nc2cc(-c3nc4n(n3)Cc3ccccc3-4)ccc21 | ? | -22 | -3% | ? | -10
O=C(N/N=C/c1cccc(C(F)(F)F)c1)c1ccccc1O | ? | 121* | 3% | 3% | 30*
CCOc1ccccc1C(=O)Nc1cccc(-c2ccc3nncn3n2)c1 | ? | -8 | -8% | 7.1µM* | -2
O=C1C2C3C=CC(CO)(O3)C2C(=O)N1c1ccc(-c2ccccc2)cc1 (centres undefined) | / | 46 | / | / | 23*
COc1ccc(Cc2nnc(NC(=O)c3ccccc3F)s2)cc1 | ? | 85* | -8% | ? | 20*
COc1ccc(OCCSc2nnc(CC(=O)Nc3cccc(Cl)c3Cl)n2C)cc1 | 45%[14.3 µM] | 36 | 9% | ? | 23*
CCN(C(=O)c1cccs1)c1nnc(-c2ccncc2)s1 | -8% | + | -16% | -19%[46.1 µM] | 16*
O=C(NCc1ccco1)c1cc(-c2ccco2)on1 | 20% | 74* | -7% | -3% | 31*
CSc1ccccc1NC(=O)c1csc(C)c1 | / | 36* | -15% | / | 31*
SMILES | Lassa entry inh | Shiga toxin inh | AMA1 RON2 block | Marburg entry inh | CHX counter
COc1ccc(NC(=S)Nc2ccc3nc(C)c(C)nc3c2)cc1 | 1% | -7 | 0% | -23% | 3
COc1ccc(C2=NN(C)C(=NCc3ccccc3)SC2)cc1 | 0% | 38* | 9% | 1% | 14
Cc1ccc(NC(=O)C2CCCN(c3ncnc4onc(C)c34)C2)cc1Cl (centres undefined) | 3%[46.1 µM] | / | / | / | /
O=C(Cn1cnc2c(cnn2-c2ccccc2)c1=O)OCc1ccccc1 | 22% | 76* | 3% | 20%[46.1 µM] | 30*
COc1ccc(OC)c(NC(=O)C2CCCN(S(=O)(=O)c3ccc4[nH]c(=O)ccc4c3)C2)c1 (centres undefined) | -4%[46.1 µM] | / | / | / | /
N#Cc1cccc(-c2csc(C(O)c3ccc(F)cc3)n2)c1 (centres undefined) | / | / | 6% | / | /
O=C(NCc1ccccc1)C1C(c2ccccc2)=Nc2ccccc2N1C(=O)c1cccnc1 (centres undefined) | / | / | -12% | / | /
CCOC(=O)c1ccc(NC(=O)NC2CC3CCC(C2)N3)cc1 (centres undefined) | / | 17 | -1% | / | -2
Clc1ccc(Br)cc1-c1nc(-c2ccncc2)no1 | -14% | 9 | -10% | -15% | 8
COc1cccc(CNn2c(-c3cccc(C)c3)nc3ccccc3c2=O)c1 | 18µM* | 24 | -4% | ? | 19*
Cc1ccnc(NC(=O)CCCOc2cc(=O)n(C)c3ccccc23)c1 | -39% | 63 | 9% | ? | 16*
CN(C)S(=O)(=O)c1cccc(C(=O)Nc2ccccc2Cl)c1 | 2% | 25 | -3% | 15% | 14
Fc1ccc(Nc2nc(-c3cccnc3)cs2)cc1 | / | 146* | -3% | / | 48*
O=C(Cn1cnc2ccccc2c1=O)Nc1ccc2c(c1)OCO2 | 23% | + | 1%[11.6 µM] | ? | 56*
Cc1ccc(-c2csnn2)cc1 | / | 28 | 14% | / | -1
COc1ccccc1C1CC(=O)Oc2cc3c(cc21)OCO3 (centres undefined) | / | i | / | / | 1
Cc1nc(C(C)NC(=O)c2cc(COc3ccc(C)c(C)c3)on2)c(C)s1 (centres undefined) | / | 125* | 8% | / | 41*
Cc1cc(Nc2ccc(Cl)cc2)nc(N)n1 | -13% | 63* | 2% | 2% | 68*
COc1ccc(C(=O)Nc2ccc3oc(-c4cccnc4)nc3c2)cc1 | 5%[46.1 µM] | / | / | -22%[46.1 µM] | /
COc1ccc(OC)c(NC(=O)CC2Oc3ccccc3NC2=O)c1 (centres undefined) | / | 28 | 0% | / | 14*
Cc1ccccc1-c1nnc(CS(=O)(=O)c2ccccc2)o1 | -30% | 61* | 15% | ? | 43*
c1ccc2oc(SCc3cn4ccsc4n3)nc2c1 | ? | 119* | -9% | -3% | 50*
CCOC(=O)c1ccc2c(c1)[nH]c(=S)n2CC | / | 88* | 62% | / | 29*
COc1ccc(C(=O)Nc2nnc(CCc3ccccc3)s2)c(OC)c1 | / | 10 | -10% | / | 2
COc1ccc2c(c1)C(=O)[C@H](O)[C@@H](c1ccc(OC)c(Br)c1)O2 | ? | 54 | 14% | -44% | 19*
SMILES | Lassa entry inh | Shiga toxin inh | AMA1 RON2 block | Marburg entry inh | CHX counter
Cc1cccc(C(=O)NNc2ncnc3c2cnn3-c2ccc(C)cc2C)c1 | 9%[46.1 µM] | / | / | / | /
Cc1ccc(OCCSc2ncccn2)c(C)c1 | 10µM* | 96* | 29% | ? | 49*
CC(=O)COc1ccc2c3c(c(=O)oc2c1)CCCC3 | ? | 50 | -4% | 0% | 17*
CC/C(=N\NC(=O)c1ccc(N(C)C)cc1)c1ccccc1 | 3% | 33* | 28% | 2% | 13
O=C(Cn1ccc2ccccc2c1=O)Nc1ccc2c(c1)OCO2 | 2% | 0 | -11% | -4% | 5
CCCN1C(=O)/C(=C/c2ccc(N3CCOCC3)cc2)NC1=S | / | 32 | 21% | / | 12
CCNC(=S)Nc1cc(-c2ccc(Cl)cc2)[nH]n1 | -25% | 8 | 27% | -22%[46.1 µM] | 24*
O=C(NNC(=S)Nc1ccc(F)cc1)C1[C@H]2CCCC[C@@H]12 (some centres undefined) | -27%[46.1 µM] | 20 | 105% | ? | 22

High-throughput results deposited in PubChem BioAssay by National Center for Advancing Translational Sciences (NCATS).
